# Sampled rows, rich in hits. Any-hit rate of the full collection: about 1.1%.
# UBC9 SUMO inh = blocks human SUMOylation mediated by UBC9; P63279; HTRF SUMOylation assay, SAE1/SAE2 + UBC9, in vitro; inhibition, % at 35 µM; 290,000 tested, 0.36% active; in the data active = inhibition above about 50%, passing the limit was not always enough; inconclusive = no clear call, values can overlap the other calls
# Target sequence (P63279 whole entry, looked up): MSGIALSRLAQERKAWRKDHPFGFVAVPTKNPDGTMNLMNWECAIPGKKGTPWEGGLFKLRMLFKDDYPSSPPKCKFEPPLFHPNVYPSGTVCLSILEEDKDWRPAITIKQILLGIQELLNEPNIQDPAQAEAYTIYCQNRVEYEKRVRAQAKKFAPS
# p97 inhibitor = human p97 ATPase inhibition | recombinant p97 ATPase, Kinase-Glo ATP luminescence, 3 h | inhibition, % at 8 µM | 220,000 tested, 0.42% active; in the data active = inhibition above about 15%;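 note: 0% = DMSO vehicle and 100% = wells lacking enzyme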
# Redox H2O2 prof = compounds producing H2O2 with reducing agent – biochemical, NIH compound library profiling, artefact control for MLSCN library redox annotation, primary screen; DTT-dependent redox cycling H2O2, phenol red/HRP absorbance; 100% = 100 µM peroxide control, 0% = buffer; activation, % at 10 µM; 200,000 tested, 0.03% active; AID 878;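 active = activation of at least 50% relative to the plate's high and low controls in the primary single-dose screen; inactive = activation below 50%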;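 note: compound incubated with DTT at 0.8 mM final as the reducing agent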
# S1P3 antagonist = S1P3 (human) receptor antagonism; CHO S1P3 NFAT-BLA reporter, FRET fluorescence, antagonist mode; inhibition, % at 4.98 µM; Q99500; 170,000 tested, 0.27% active;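 active = inhibition above the plate cutoff, the mean inhibition of test wells on that plate plus 3 SD, cut at about 28% in these data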;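 note: cells challenged with S1P at its EC80 of 0.8 µM; blue over green emission ratio from cleaved BLA substrate after 4 h stimulation; 0% = S1P-stimulated wells and 100% = unstimulated DMSO-only wells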
# S1P4 ag = human S1P4 receptor agonism; activation, % at 4.98 µM; S1P4-expressing cell line, agonist reporter assay; 220,000 tested, 0.35% active; AID 1509; in the data active = activation above about 11%;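 note: 0% = DMSO vehicle and 100% = reference agonist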
# Target sequence (O95977 whole entry, looked up): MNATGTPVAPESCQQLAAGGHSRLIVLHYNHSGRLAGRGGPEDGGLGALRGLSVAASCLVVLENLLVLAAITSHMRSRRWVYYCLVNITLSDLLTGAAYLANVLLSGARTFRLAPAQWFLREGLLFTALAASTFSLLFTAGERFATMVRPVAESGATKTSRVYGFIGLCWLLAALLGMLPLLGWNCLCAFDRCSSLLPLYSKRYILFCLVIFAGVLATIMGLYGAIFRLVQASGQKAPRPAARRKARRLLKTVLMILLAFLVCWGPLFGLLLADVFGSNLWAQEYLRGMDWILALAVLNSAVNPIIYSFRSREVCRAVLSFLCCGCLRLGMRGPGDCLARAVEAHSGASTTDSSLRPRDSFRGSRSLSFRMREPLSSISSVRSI
# S1P4 antag = human S1P4 receptor antagonism | O95977 | S1P4-expressing cells, antagonist mode, reporter read-out | inhibition, % at 4.98 µM | 220,000 tested, 0.26% active | AID 1510; in the data active = inhibition above about 29%;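 note: 0% = wells stimulated with agonist and 100% = vehicle wells without agonist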
# p97 confirm = confirmation of human p97 ATPase inhibitors; shares compounds with p97 inhibitor; recombinant p97 ATPase, Kinase-Glo ATP luminescence; inhibition, % at 8 µM; 760 tested, 44% active; AID 1517;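 active = percent inhibition of p97 ATPase above a set limit, the primary screen's mean plus 3 SD, cut at about 15% in these data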;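 note: 0% = DMSO wells and 100% = wells lacking p97 protein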
# Numbers without * were called inactive; ? = inconclusive; nt = no result given.
SMILES,UBC9 SUMO inh,p97 inhibitor,Redox H2O2 prof,S1P3 antagonist,S1P4 ag,S1P4 antag,p97 confirm
COc1cc(CNc2ccc(O)cc2)cc(Br)c1OCc1ccccc1F,91*,15*,0,1,0,3,5
CC(C)NC(=O)CN(Cc1ccc(F)cc1)C(=O)CCC(=O)Nc1ccccn1,-2,nt,nt,nt,nt,nt,nt
COc1ccc(S(=O)(=O)O/N=C2\CCCc3ccccc32)cc1,6,18*,0,nt,1,-1,4
O=S(=O)(Nc1ccon1)c1ccc(F)c(F)c1,19,nt,nt,nt,nt,nt,nt
Cc1cc(O)c(C=O)c2c1C(=O)Oc1c(CO)c(O)c3c(c1O2)C(O)OC3=O (configuration not stated),96*,64*,0,-11,2,10,24*
CN1c2ccccc2C(C)(C)C12C=Cc1cc(O)ccc1O2 (configuration not stated),1,1,0,21,1,-16,nt
Cc1ccc(NC(=O)N2CCN(c3ncccc3C(F)(F)F)CC2)cc1,0,-1,nt,7,1,15,nt
Cc1ccc(C(=O)N/C(=C\c2cccc([N+](=O)[O-])c2)C(=O)NC(Cc2ccccc2)C(=O)O)cc1 (configuration not stated),5,nt,nt,nt,nt,nt,nt
COc1cc(OC)cc(C(=O)NNC(=S)Nc2ccc(S(N)(=O)=O)cc2)c1,-4,21*,-2,-5,2,0,25*
CC(=O)c1c(-c2ccc(C)cc2)nc2c3ccccc3ccn12,-8,-2,0,-10,-1,-4,nt
CN1c2ccccc2C(C)(C)C12C=Nc1c(cc(N3CCOCC3)c3ccccc13)O2 (configuration not stated),73,29*,-3,nt,1,7,3
NC(=O)N/N=C/c1cc(Br)ccc1OC(=O)c1ccccc1,8,16*,0,-14,-1,-2,23*
CCOC(=O)N1CCN(C2CCCN(C(=O)c3ccccc3N(C)C)C2)CC1 (configuration not stated),-1,nt,nt,nt,nt,nt,nt
Cc1cc(C)n(CCO)c(=O)n1,13,3,0,-62,2,-3,nt
COc1ccccc1N1CCN(Cc2cc(=O)n3ccsc3n2)CC1,2,16*,-4,nt,1,-3,9
COC(=O)c1ccc(Oc2c(C)oc3c(CN4CCN(C)CC4)c(O)ccc3c2=O)cc1,38,-7,0,-19,1,-11,nt
Cc1cc(C)n(-c2nc3nonc3nc2Nc2cccc(C)c2C)n1,15,4,-3,nt,-1,7,nt
COc1ccccc1CNC(=O)COC(=O)c1ccc(Cl)c(N)c1,18,-1,0,1,1,-17,nt
Cc1cc(/C=C2\SC(=S)NC2=O)c(C)n1-c1cccc(O)c1,24,18*,nt,-13,0,10,16*
COc1cc2cc[n+](Cc3ccc([N+](=O)[O-])cc3)cc2cc1OC,18,nt,nt,nt,nt,nt,nt
CC(NC(=O)Nc1ccc(O)cc1)(C(F)(F)F)C(F)(F)F,77,30*,0,nt,1,0,1
COCC(=O)N(CCc1ccc(OC)c(OC)c1)Cc1nc2ccccc2c(=O)[nH]1,25,16*,0,-6,1,-14,8
O=S(=O)(CCSc1nc2ccccc2s1)c1nc2ccccc2s1,10,23*,0,nt,0,12,17*
CCCCC(=Nc1ccc(N)cc1)C1=C(O)C(C(=O)OC)C(C)(C)CC1=O (configuration not stated),36,18*,-2,nt,0,-16,9
N=C1C(c2ccccc2)=C(O)CN1c1cccc(S(=O)(=O)N2CCOCC2)c1,8,3,nt,-5,1,-13,nt
SMILES,UBC9 SUMO inh,p97 inhibitor,Redox H2O2 prof,S1P3 antagonist,S1P4 ag,S1P4 antag,p97 confirm
Cc1ccc(C)c(NC(=O)CSc2nnc(C3CCCCC3)o2)c1,3,nt,nt,nt,nt,nt,nt
CN(C)S(=O)(=O)c1ccc2c(c1)nc(CCC(=O)O)n2C,-2,16*,0,8,0,-16,7
COC(=O)/C=C1/S/C(=N/NC(=O)c2ccc(Cl)cc2Cl)NC1=O,19,22*,nt,1,2,6,21*
Cn1nnnc1SCC(=O)Nc1cc(C(=O)O)cc(C(=O)O)c1,18,-1,-1,nt,-2,-12,nt
Cc1c(NS(=O)(=O)c2ccc(S(=O)(=O)c3ccccc3)s2)c(=O)n(-c2ccccc2)n1C,18,16*,nt,4,2,-4,17*
Nc1cccc2cnccc12,88,16*,4,-19,1,5,8
O=C(CSc1nc2ccc([N+](=O)[O-])cc2s1)c1ccc2ccccc2c1,20,17*,nt,-5,0,0,8
O=S(=O)(c1ccc(NC(=S)N/N=C/c2ccc(O)c(O)c2)cc1)N1CCOCC1,15,19*,nt,1,-1,-9,21*
O=C(Cc1ccc(Br)cc1)Nc1ccc2[nH]ncc2c1,3,nt,nt,nt,nt,nt,nt
COc1ccccc1CNC(=O)C(C)Sc1ccsc1[N+](=O)[O-] (configuration not stated),7,20*,1,1,1,-4,8
COc1cc(/C=c2\sc3n(c2=O)C(c2ccccc2)C(c2ccccc2)=NN=3)ccc1O (configuration not stated),-4,16*,-5,nt,1,-2,9
NS(=O)(=O)c1ccc(CCNC(=O)CCCn2c(=O)[nH]c3ccc(Br)cc3c2=O)cc1,-4,26*,0,-5,-2,3,10
CO/N=C(\C(=O)O)c1csc(NN=C(C)C)n1,20,-4,-1,2,-1,6,nt
CCN(CC)CC(=O)Nc1c(C)cc(C(C)(C)C)cc1C,3,0,1,9,-1,-2,nt
Cc1cc(C)c(NC(=O)CC(C)(C)C)c(Cl)c1,-3,1,-4,nt,-1,-8,nt
Cc1cc(Nc2cccc(F)c2)nc(-c2ccccc2O)n1,-3,3,0,18,0,-5,nt
Cc1cc(/C=C2\SC(=S)NC2=O)c(C)[nH]1,69,15*,0,-1,0,-7,13
O=C(Nc1nc2cc3c(cc2s1)OCO3)c1ccco1,40,-12,nt,1,0,-10,nt
COC(=O)c1ccccc1-c1ccc(C(c2c(C)[nH][nH]c2=O)c2c(C)[nH][nH]c2=O)o1,97,20*,-1,-14,-1,2,6
O=c1[nH]c(=O)n(C2CCCO2)cc1F (configuration not stated),1,20*,-1,-8,-1,-19,8
O=C(O)CSc1c(-c2ccccc2)[nH]c2ccccc12,8,16*,0,-1,-4,-7,17*

# Screening data: PubChem BioAssay, several laboratories
